Reference: PubChem BioAssay (Tox21)
Inconclusive results are not listed. The source made the active and inactive calls. Unless noted, calls follow the shape of the dose curve; as a rule, active = well fitted curve in the direction sought with a large enough effect in the repeat runs; inconclusive = weak or mixed curves; inactive = no such curve, though single readings can be large; an effect the other way counts as inactive or inconclusive.

Key:
[1] = target: Thyrotropin receptor (Homo sapiens) (UniProt P16473); test: qHTS assay to identify small molecule agonists of the thyroid stimulating hormone receptor (TSHR) signaling pathway (AID 1224843; calls by dose curve; also: nearly all actives have a fitted effect of over 45% in size)
Summary of the method: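 HEK293 cells stably bearing the thyrotropin receptor were plated at 800 cells/well and challenged with compound (30 min, RT). Accumulated cAMP was quantified via cAMP-d2 competing for cryptate-tagged antibody.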

[2] = qHTS assay to identify small molecule agonists of the hypoxia (HIF-1) signaling pathway - cell viability counter screen (AID 1224844; calls by dose curve; also: nearly all actives have a fitted effect of over 50% in size)
Summary of the method: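 Multiplexed with the HRE beta-lactamase assay, this viability read used CellTiter-Glo luminescence (30 min, RT) on HRE-bla ME-180 cells treated 17 hrs with compounds in 0.5% dialyzed FBS medium.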

[3] = qHTS assay to identify small molecule agonists of the hypoxia (HIF-1) signaling pathway (AID 1224846; active = well fitted activation curve with a large enough effect in the signal ratio in the repeat runs, not every such curve was filed as active; the % refers to the signal ratio)
Summary of the method: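 Hypoxia-pathway activation was scored as increased beta-lactamase from an HRE-controlled reporter in ME-180 cells; plated at 2,000 cells per well with 0.5% dialyzed FBS, they were exposed 17 hrs to compounds and then given CCF4-AM.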

[4] = qHTS assay to identify small molecule agonists of H2AX - cell viability counter screen (AID 1224847; calls by dose curve; also: top concentration of the series differs between compounds; nearly all actives have a fitted effect of over 30% in size)
Summary of the method: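 Cytotoxicity counter screen in wild-type CHO-K1 cells: a 3 hr compound treatment at 37C across 15 concentrations, followed by CellTiter-Glo luminescence to gauge viable cells.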

[5] = qHTS RealTime-Glo MT Cell Viability Assay in HepG2 cells - 24 hour (AID 1224867); also: nearly all actives have a fitted effect of over 50% in size
Summary of the method: (§1)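 HepG2 cells were seeded at 600 cells/well together with NanoLuc luciferase and a cell-permeant prosubstrate, preincubated 5 h at 37 C/5% CO2, then pin-dosed with compounds in DMSO. Nonlytic luminescence from viable cells was read at each time point.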

[6] = qHTS RealTime-Glo MT Cell Viability Assay in HEK293 cells - 32 hour (AID 1224868); also: nearly all actives have a fitted effect of over 50% in size; also: potency is read from the fitted curve at half-maximal effect
Summary of the method: (§2)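 HEK293 cells were seeded at 600 cells/well together with NanoLuc luciferase and cell-permeant prosubstrate, preincubated 5 h at 37 C/5% CO2, then given compound in DMSO by pintool. Luminescence from viable-cell prosubstrate reduction was read repeatedly over 40 h.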

[7] = A CellTox Green Cytotoxicity Assay to monitor cytotoxicity in HEK293 cells - 0 hour (AID 1224869); also: nearly all actives have a fitted effect of over 50% in size
Summary of the method: (§3)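 Seeding of HEK293 cells together with cytotoxicity dye preceded a 5 h incubation at 37 C/5% CO2. Test compounds in DMSO were then added and fluorescence monitored across 40 h.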

[8] = A CellTox Green Cytotoxicity Assay to monitor cytotoxicity in HEK293 cells - 40 hour (AID 1224871); also: nearly all actives have a fitted effect of over 45% in size
Summary of the method: as §3

[9] = qHTS RealTime-Glo MT Cell Viability Assay in HEK293 cells - 16 hour (AID 1224872); also: nearly all actives have a fitted effect of over 50% in size; also: potency is read from the fitted curve at half-maximal effect
Summary of the method: as §2

[10] = qHTS RealTime-Glo MT Cell Viability Assay in HepG2 cells - 8 hour (AID 1224873); also: nearly all actives have a fitted effect of over 55% in size
Summary of the method: (§4)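 Real-time viability: cells seeded at 600 per well together with NanoLuc and cell-permeant prosubstrate, compounds added after 5 h incubation. Luminescence tracked at 0, 8, 16, 24, 32 and 40 h of exposure.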

[11] = qHTS RealTime-Glo MT Cell Viability Assay in HEK293 cells - 40 hour (AID 1224874); details: RealTime-Glo luminescence; max response: stronger effect = lower value; also: nearly all actives have a fitted effect of over 50% in size; also: potency is read from the fitted curve at half-maximal effect
Summary of the method: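 Tox21 screen in HEK293 using RealTime-Glo MT chemistry, with cells and reagent co-dispensed. Luminescence proportional to viable cell number was captured at intervals during 40 h compound exposure at 37 C.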

[12] = A CellTox Green Cytotoxicity Assay to monitor cytotoxicity in HEK293 cells - 24 hour (AID 1224875); also: nearly all actives have a fitted effect of over 45% in size
Summary of the method: as §3

[13] = A CellTox Green Cytotoxicity Assay to monitor cytotoxicity in HepG2 cells - 16 hour (AID 1224876); also: nearly all actives have a fitted effect of over 45% in size
Summary of the method: (§5)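 Nonlytic assay: viable cells exclude the dye, so fluorescence scales with cell death. HepG2 at 600 cells/well, compounds added after 5 h, signal read across 40 h.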

[14] = qHTS RealTime-Glo MT Cell Viability Assay in HepG2 cells - 32 hour (AID 1224877); also: nearly all actives have a fitted effect of over 55% in size
Summary of the method: as §1

[15] = A CellTox Green Cytotoxicity Assay to monitor cytotoxicity in HepG2 cells - 40 hour (AID 1224879); also: nearly all actives have a fitted effect of over 40% in size
Summary of the method: as §5

[16] = qHTS RealTime-Glo MT Cell Viability Assay in HepG2 cells - 40 hour (AID 1224870); also: nearly all actives have a fitted effect of over 50% in size
Summary of the method: as §4

[17] = qHTS assay to identify small molecule agonists of H2AX (AID 1224845; active = well fitted activation curve with a large enough effect in the signal ratio in the repeat runs, not every such curve was filed as active; the % refers to the signal ratio)
Summary of the method: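 Phospho-H2AX Ser139 measured by HTRF (ex 320 nm; em 665 and 620 nm) after 24 hr antibody incubation. Compounds, 15 concentrations, 0.76% DMSO, were applied to CHO-K1 cells for 3hr at 37C before lysis.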

[18] = A CellTox Green Cytotoxicity Assay to monitor cytotoxicity in HepG2 cells - 24 hour (AID 1224878); also: nearly all actives have a fitted effect of over 45% in size; also: potency is read from the fitted curve at half-maximal effect
Summary of the method: as §5

[19] = qHTS assay to identify small molecule antagonists of the estrogen related receptor (ERR) signaling pathway from Tox21 library (AID 1224848); also: nearly all actives have a fitted effect of over 50% in size
Summary of the method: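 Reading was by luminescence 30 min after ONE-Glo addition. Before that, ERR cells at 2,000 per well had rested 6 h at 37 C/5% CO2 and then received pin-tooled compounds in DMSO for 18 h at 37 C.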

[20] = qHTS assay to identify small molecule agonists of the estrogen related receptor (ERR) signaling pathway from Tox21 library (AID 1224849; calls by dose curve; also: nearly all actives have a fitted effect of over 15% in size); details: ERR reporter cell line, ONE-Glo luciferase, 18 h; at 92.4 µM (top of the series) unless noted
Summary of the method: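 Six hours post-seeding at 37 C/5% CO2, ERR cells receive DMSO-solubilised compounds; after 18 h at 37 C, ONE-Glo reagent is applied and luminescence recorded.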
% is scaled to controls: 0 for no effect and ±100 for the full control effect.

Thyrotropin receptor (Homo sapiens), sequence (P16473 whole entry, looked up): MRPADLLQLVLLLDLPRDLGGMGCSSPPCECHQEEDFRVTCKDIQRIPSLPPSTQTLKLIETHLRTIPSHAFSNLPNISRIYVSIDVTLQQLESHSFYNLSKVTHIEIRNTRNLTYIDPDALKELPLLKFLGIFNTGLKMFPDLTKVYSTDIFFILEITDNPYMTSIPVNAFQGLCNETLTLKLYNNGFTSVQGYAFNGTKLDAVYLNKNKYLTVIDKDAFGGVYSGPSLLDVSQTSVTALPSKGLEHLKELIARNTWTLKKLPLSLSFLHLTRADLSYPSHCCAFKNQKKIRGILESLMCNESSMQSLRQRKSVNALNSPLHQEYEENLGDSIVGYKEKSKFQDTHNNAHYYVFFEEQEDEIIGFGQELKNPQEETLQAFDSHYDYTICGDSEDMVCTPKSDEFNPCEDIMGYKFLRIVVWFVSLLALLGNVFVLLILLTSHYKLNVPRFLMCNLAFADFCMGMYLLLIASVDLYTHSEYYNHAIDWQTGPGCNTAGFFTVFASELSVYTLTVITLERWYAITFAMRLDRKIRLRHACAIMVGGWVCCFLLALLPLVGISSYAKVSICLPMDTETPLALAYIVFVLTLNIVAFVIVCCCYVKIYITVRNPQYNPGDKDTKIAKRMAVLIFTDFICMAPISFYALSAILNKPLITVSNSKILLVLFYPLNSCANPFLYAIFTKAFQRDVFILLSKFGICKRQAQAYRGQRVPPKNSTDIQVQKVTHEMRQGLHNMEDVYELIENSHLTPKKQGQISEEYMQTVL

Cc1ccccc1S(N)(=O)=O
inactive: Potency [1] | Potency [2] | outcome [3] | Potency [4] | Potency [5] | Potency [6] | Potency [7] | Potency [8] | Potency [9] | Potency [10] | max response [11] 8.27% | Potency [12] | Potency [13] | Potency [14] | Potency [15]

CC(C)(O)c1coc(S(=O)(=O)NC(=O)Nc2c3c(cc4c2CCC4)CCC3)c1
inactive: Potency [1] | Potency [2] | outcome [3] | Potency [4] | Potency [5] | Potency [6] | Potency [7] | Potency [16] | Potency [8] | Potency [9] | Potency [10] | max response [11] 21.1% | Potency [14]

CC(C)(O)CCc1ccccc1
inactive: Potency [1] | Potency [2] | outcome [3] | Potency [4] | Potency [5] | Potency [6] | Potency [7] | Potency [16] | Potency [8] | Potency [9] | Potency [10] | max response [11] -8.47% | Potency [13] | Potency [14] | Potency [15]

CCCc1nc2c(C)cc(-c3nc4ccccc4n3C)cc2n1Cc1ccc(-c2ccccc2C(=O)O)cc1
inactive: Potency [1] | Potency [2] | Potency [17] | Potency [4] | Potency [5] | Potency [7] | Potency [16] | Potency [8] | Potency [12] | Potency [13] | Potency [14] | Potency [18] | Potency [15]

CC(=O)OCC1=C(C(=O)O)N2C(=O)[C@@H](NC(=O)CSc3ccncc3)[C@H]2SC1
inactive: Potency [1] | Potency [2] | Potency [4] | Potency [19] | activity change, positive = activation [20] 0.532% [at 42.5 µM] | Potency [5] | Potency [6] | Potency [7] | Potency [16] | Potency [8] | Potency [9] | Potency [10] | max response [11] 5.21% | Potency [12] | Potency [13] | Potency [14] | Potency [18] | Potency [15]

CC(=O)Oc1cccc(O)c1
inactive: Potency [1] | Potency [2] | outcome [3] | Potency [4] | Potency [19] | activity change, positive = activation [20] 5.58% [at 42.5 µM] | Potency [5] | Potency [6] | Potency [7] | Potency [16] | Potency [8] | Potency [9] | Potency [10] | max response [11] -0.489% | Potency [13] | Potency [14] | Potency [18] | Potency [15]

O=C(O)CNC(=O)c1ccccc1I
inactive: Potency [1] | Potency [2] | outcome [3] | Potency [4] | Potency [5] | Potency [6] | Potency [7] | Potency [8] | Potency [9] | Potency [10] | max response [11] 6.48% | Potency [13] | Potency [14] | Potency [18] | Potency [15]

CC(CN(CCN(CC(C)OCCO)CC(C)OCCO)CC(C)OCCO)OCCO (configuration not stated)
active: Potency [6] 23.7 µM | Potency [9] 18.8 µM | Potency [11] 23.7 µM
inactive: Potency [1] | Potency [2] | Potency [17] | Potency [16] | Potency [10] | Potency [12] | Potency [13] | Potency [14]

CC(C)(C)C1(CCc2ccc(Cl)cc2)CO1 (configuration not stated)
inactive: Potency [1] | Potency [2] | outcome [3] | Potency [4] | Potency [5] | Potency [6] | Potency [7] | Potency [16] | Potency [8] | Potency [9] | Potency [10] | max response [11] -16.7% | Potency [13] | Potency [14]

O=C1OC(=O)c2c(Br)c(Br)c(Br)c(Br)c21
inactive: Potency [1] | Potency [2] | outcome [3] | Potency [4] | Potency [5] | Potency [6] | Potency [7] | Potency [16] | Potency [9] | Potency [10] | max response [11] -18% | Potency [12] | Potency [13] | Potency [14] | Potency [18]

O=C(c1ccccc1)c1ccc(O)cc1
inactive: Potency [1] | Potency [2] | outcome [3] | activity change, positive = activation [20] -59.8% | Potency [5] | Potency [6] | Potency [7] | Potency [16] | Potency [8] | Potency [9] | Potency [10] | max response [11] -20.1% | Potency [14] | Potency [18] | Potency [15]

Oc1cccc2[nH]ccc12
inactive: Potency [1] | Potency [2] | outcome [3] | Potency [4] | Potency [5] | Potency [6] | Potency [7] | Potency [16] | Potency [8] | Potency [9] | Potency [10] | max response [11] 12.2% | Potency [12] | Potency [13] | Potency [14] | Potency [15]

CCCCCc1ccco1
inactive: Potency [1] | Potency [2] | outcome [3] | Potency [4] | Potency [5] | Potency [6] | Potency [7] | Potency [8] | Potency [9] | Potency [10] | max response [11] 4.73% | Potency [13] | Potency [14] | Potency [18] | Potency [15]

O=C(O)CCCc1c[nH]c2ccccc12
inactive: Potency [1] | Potency [2] | Potency [17] | Potency [19] | activity change, positive = activation [20] 11.9% | Potency [5] | Potency [6] | Potency [7] | Potency [16] | Potency [8] | Potency [9] | Potency [10] | max response [11] -0.277% | Potency [12] | Potency [13] | Potency [14]
active: Potency [18] 17.4 µM

C[C@H](CS)C(=O)N1CCC[C@H]1C(=O)O
inactive: Potency [1] | Potency [2] | Potency [17] | Potency [4] | Potency [5] | Potency [6] | Potency [8] | Potency [9] | Potency [10] | max response [11] 9.42% | Potency [12] | Potency [14] | Potency [18]

COc1cc(S(=O)(=O)Nc2ccccc2)c(OC)cc1N
inactive: Potency [1] | Potency [2] | outcome [3] | Potency [4] | Potency [6] | Potency [7] | Potency [16] | Potency [9] | max response [11] -20.8% | Potency [12] | Potency [13] | Potency [14] | Potency [18] | Potency [15]
